Assay in all cases: NCI-60 one-dose screen, 48 h (100 = growth as untreated, 0 = no growth, -100 = all killed)
Holding throughout (conditions): 10 µM unless noted

Assay [1] has as its system NCI-H23 lung.
For assay [2], the system named is NCI-H226 lung.
Assay [3] relates to NCI-H322M lung.
For assay [4], the system named is NCI-H460 lung.
Assay [5] has as its system HOP-92 NSCLC.
Assay [6] concerns NCI-H522 lung.
Assay [7] concerns 786-0 renal.
Assay [8] relates to COLO 205 colon.
In assay [9] the test system is DU-145 prostate.
The test system of assay [10] is K-562 leukemia.
Assay [11] deals with MALME-3M melanoma.
The subject of assay [12] is MDA-MB-231 breast.
For assay [13], the system named is RXF 393 renal.
For assay [14], the system named is SF-268 CNS.
For assay [15], the system named is SF-295 CNS.
Assay [16] has as its system SF-539 CNS.
For assay [17], the system named is UACC-257 melanoma.
Assay [18] relates to M14 melanoma.
Assay [19] deals with A549/ATCC NSCLC.

About 83,000 compounds went through this panel and 20% of them were active in at least one assay; those are over-represented in the sample as a whole.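 In brief: 96-well plates, 48 h treatment, single concentration, percent growth endpoint.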 The source made the active and inactive calls. Rule for the calls: active = growth percent below 10; inactive = the rest.

Regarding `Cc1ccc(S(=O)(=O)n2ccnc2)cc1`, the growth in assay [1] is 102% (inactive); in assay [2] it was 93.5% (inactive); in [3] it was 118% (inactive); in assay [4], 104% (inactive); in [5] it was 97% (inactive); in [6], 95.8% (inactive). Also, the growth in assay [7] is 138% (inactive); in [8] it was 120% (inactive); in assay [9], 120% (inactive); in [10] it was 123% (inactive); in assay [11], 107% (inactive); in assay [12], 98.9% (inactive). Also, the growth was 96.2% (inactive) in assay [13]; 104% (inactive) in [14]; 102% (inactive) in assay [15]; 96.7% (inactive) in [16]; 91.5% (inactive) in assay [17]; 104% (inactive) in assay [18].

Regarding `O=C(O)COc1ccccc1F`, the growth in assay [1] was 106% (inactive); in assay [2] it was 94.2% (inactive); in assay [3], 106% (inactive); in assay [4], 101% (inactive); in assay [5], 96.3% (inactive); in [6] it was 106% (inactive). For the same molecule, the growth was 110% (inactive) in [19]; 102% (inactive) in assay [7]; 114% (inactive) in [8]; 108% (inactive) in assay [9]; 92.5% (inactive) in assay [10]; 108% (inactive) in assay [11]. Also, the growth in assay [12] is 115% (inactive); in assay [13], 92.3% (inactive); in assay [14], 107% (inactive); in [15], 106% (inactive); in assay [16] it was 97.4% (inactive); in assay [17] it was 115% (inactive). Besides, in assay [18], the growth is 103% (inactive).

With `CC1(C)CC(=O)NC1=O`, the growth in assay [1] is 96.5% (inactive); in assay [2], 99.6% (inactive); in assay [3], 94.2% (inactive); in [4] it was 108% (inactive); in assay [5], 114% (inactive); in assay [6], 96.8% (inactive). The growth in assay [19] is 99.3% (inactive); in [7], 97.6% (inactive); in assay [8], 113% (inactive); in assay [9], 109% (inactive); in assay [10] it was 94.8% (inactive); in assay [11] it was 102% (inactive). The growth in assay [12] was 106% (inactive); in assay [13] it was 97.7% (inactive); in [14] it was 100% (inactive); in assay [15] it was 108% (inactive); in assay [16], 93.5% (inactive); in [17], 101% (inactive). In addition, in assay [18], the growth was 95% (inactive).

Regarding `C/C(=C\c1ccccc1)C(O)C(=O)c1nc2ccc([N+](=O)[O-])cc2[nH]c1=O` (stereo unspecified), the growth is 104% (inactive) in [1]; 88% (inactive) in assay [2]; 90.3% (inactive) in assay [3]; 94.7% (inactive) in assay [4]; 78.9% (inactive) in [5]; 85.7% (inactive) in assay [19]. In addition, the growth is 101% (inactive) in assay [7]; 111% (inactive) in assay [8]; 105% (inactive) in [9]; 85.8% (inactive) in assay [10]; 109% (inactive) in assay [11]; 90.8% (inactive) in assay [12]. The growth in assay [13] is 109% (inactive); in [14], 98.1% (inactive); in assay [15], 93.3% (inactive); in assay [16] it was 102% (inactive); in [17], 81.2% (inactive); in assay [18], 92.3% (inactive).

`O=C(O)Cc1cc(=O)[nH]n(-c2ccccc2)c1=O`: the growth in assay [1] was 108% (inactive); in assay [2] it was 98.1% (inactive); in assay [3] it was 109% (inactive); in assay [4] it was 109% (inactive); in assay [5], 98% (inactive); in assay [19] it was 95.6% (inactive). Also, the growth was 108% (inactive) in [7]; 110% (inactive) in assay [8]; 115% (inactive) in [9]; 100% (inactive) in [10]; 113% (inactive) in [11]; 101% (inactive) in assay [12]. Also, the growth in [13] was 109% (inactive); in assay [14] it was 96.8% (inactive); in assay [15], 97.4% (inactive); in assay [16], 99.1% (inactive); in assay [17] it was 98.2% (inactive); in assay [18], 106% (inactive).

`COc1ccc(CCl)c(C)c1OC`: the growth in assay [1] is 96.2% (inactive); in assay [2], 95.8% (inactive); in assay [3], 95.8% (inactive); in assay [4], 103% (inactive); in [5], 86.1% (inactive); in [6], 99.8% (inactive). The growth in [19] is 102% (inactive); in assay [7], 106% (inactive); in assay [8] it was 109% (inactive); in assay [9] it was 104% (inactive); in assay [10] it was 6.6% (active); in assay [11], 84.9% (inactive). Moreover, the growth is 98.5% (inactive) in assay [12]; 112% (inactive) in [13]; 97.1% (inactive) in [14]; 95.3% (inactive) in assay [15]; 99.4% (inactive) in assay [16]; 96% (inactive) in [17]. The growth in [18] was 110% (inactive).

Source of the values: PubChem BioAssay (NCI).
